Data: the supplement of paper PMC10849652
The full data set covers some 7,900 targets. This sample favours those with a hit. About 0.6% of all pairs of compound and target were hits.

How the values were obtained:
Assay in all cases: log2 fold change, soluble protein after heating vs DMSO (PISA); higher = thermal stabilisation; K562 cells, 10 uM, 30 min; active = over 0.2 and 3.5 SD of the protein, either way, in both replicates (recomputed)
[1] = compound: C1=CC=C(C=C1)[C@H](COC2=CC3=C(C=C2)NC(=O)N3)NC(=O)C4=CC=CN(C4=O)CC5=CC(=C(C=C5)F)F
How it was run: (§1)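 Aliquots of K562 cells (2×10^6 cells/mL) treated with 10 μM compound for 30 min were heated for 3 min over 48°C-58°C. After pooling and extraction in PBS with 0.5% NP-40 at 4°C, soluble protein from a 21,000xg, 90 min spin was quantified by TMTpro 16plex LC-MS/MS with channel sums equalised. Thermal stability is expressed against control samples, from duplicates, as a log2 fold change.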

[2] = compound: CC1=C(SC2=C1C(=N[C@H](C3=NN=C(N32)C)CC(=O)N)C4=CC=C(C=C4)Cl)C
How it was run: as §1

[3] = compound: CC1=C2C(=CC=C1)N=C(N(C2=O)C3=CC=CC=C3C)CN4C=NC5=C(N=CN=C54)N
How it was run: as §1

[4] = compound: Cc1sc2c(c1C)C(c1ccc(Cl)cc1)=N[C@@H](CC(=O)OC(C)(C)C)c1nnc(C)n1-2
How it was run: as §1

[5] = compound: c1ccc([C@@H]2C[C@H]2NC2CCNCC2)cc1
How it was run: as §1

Measured: log2 fold change

RNPS1 (UniProt Q15287)
Chain of UniProt Q15287 (Q15287 whole entry, looked up): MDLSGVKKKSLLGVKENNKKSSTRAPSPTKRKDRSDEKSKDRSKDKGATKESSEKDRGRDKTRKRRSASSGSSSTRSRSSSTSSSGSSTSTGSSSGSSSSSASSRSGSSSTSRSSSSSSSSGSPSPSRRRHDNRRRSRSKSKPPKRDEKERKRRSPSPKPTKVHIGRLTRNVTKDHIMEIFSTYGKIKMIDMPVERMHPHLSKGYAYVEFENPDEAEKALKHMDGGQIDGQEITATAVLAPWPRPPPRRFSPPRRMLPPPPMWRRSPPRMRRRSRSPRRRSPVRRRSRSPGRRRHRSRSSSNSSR
inactive: [1] -0.019 | [2] 0.001 | [3] 0.032 | [4] 0.119 | [5] 0.061

RAB3GAP2 (UniProt Q9H2M9)
inactive: [1] -0.023 | [2] -0.07 | [3] 0.051 | [4] 0.04 | [5] 0.001

RALA (UniProt P11233)
inactive: [1] 0.021 | [2] 0.046 | [3] 0.027 | [4] -0.016 | [5] 0.069

RSF1 (UniProt Q96T23)
inactive: [1] -0.102 | [2] 0.091 | [3] 0.096 | [4] -0.061 | [5] -0.018

RRAGB (UniProt Q5VZM2)
inactive: [1] 0.046 | [2] -0.028 | [3] -0.088 | [4] -0.01 | [5] 0.02

SH3GLB2 (UniProt Q9NR46)
Chain of UniProt Q9NR46 (Q9NR46 whole entry, looked up): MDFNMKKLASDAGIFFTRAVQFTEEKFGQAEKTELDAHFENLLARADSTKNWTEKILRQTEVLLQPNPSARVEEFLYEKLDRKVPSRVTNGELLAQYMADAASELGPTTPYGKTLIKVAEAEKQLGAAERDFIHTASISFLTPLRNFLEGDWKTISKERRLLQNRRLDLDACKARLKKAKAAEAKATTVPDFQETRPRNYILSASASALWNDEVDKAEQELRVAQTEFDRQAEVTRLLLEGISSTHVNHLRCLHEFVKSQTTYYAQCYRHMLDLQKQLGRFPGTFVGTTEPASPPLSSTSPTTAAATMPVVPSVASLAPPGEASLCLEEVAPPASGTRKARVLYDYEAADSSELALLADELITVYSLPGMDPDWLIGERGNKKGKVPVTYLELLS
inactive: [1] -0.029 | [2] 0.064 | [3] 0.029 | [4] 0.004 | [5] -0.063

RALY (UniProt Q9UKM9)
Chain of UniProt Q9UKM9 (Q9UKM9 whole entry, looked up): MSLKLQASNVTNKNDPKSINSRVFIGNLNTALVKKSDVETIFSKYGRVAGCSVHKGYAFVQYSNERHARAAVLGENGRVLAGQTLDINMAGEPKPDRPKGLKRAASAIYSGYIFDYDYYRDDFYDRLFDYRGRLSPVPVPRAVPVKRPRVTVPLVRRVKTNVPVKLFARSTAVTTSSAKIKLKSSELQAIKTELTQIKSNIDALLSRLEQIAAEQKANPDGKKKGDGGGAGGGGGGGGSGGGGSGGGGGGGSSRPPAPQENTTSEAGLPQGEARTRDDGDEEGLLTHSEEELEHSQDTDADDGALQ
inactive: [1] 0.102 | [2] -0.379 | [3] -0.243 | [4] 0.031 | [5] 0.003

RCOR1 (UniProt Q9UKL0)
active: [5] 0.856
inactive: [1] -0.113 | [2] 0.021 | [3] 0.114 | [4] 0.006

RALGPS2 (UniProt Q86X27)
Chain of UniProt Q86X27 (Q86X27 whole entry, looked up): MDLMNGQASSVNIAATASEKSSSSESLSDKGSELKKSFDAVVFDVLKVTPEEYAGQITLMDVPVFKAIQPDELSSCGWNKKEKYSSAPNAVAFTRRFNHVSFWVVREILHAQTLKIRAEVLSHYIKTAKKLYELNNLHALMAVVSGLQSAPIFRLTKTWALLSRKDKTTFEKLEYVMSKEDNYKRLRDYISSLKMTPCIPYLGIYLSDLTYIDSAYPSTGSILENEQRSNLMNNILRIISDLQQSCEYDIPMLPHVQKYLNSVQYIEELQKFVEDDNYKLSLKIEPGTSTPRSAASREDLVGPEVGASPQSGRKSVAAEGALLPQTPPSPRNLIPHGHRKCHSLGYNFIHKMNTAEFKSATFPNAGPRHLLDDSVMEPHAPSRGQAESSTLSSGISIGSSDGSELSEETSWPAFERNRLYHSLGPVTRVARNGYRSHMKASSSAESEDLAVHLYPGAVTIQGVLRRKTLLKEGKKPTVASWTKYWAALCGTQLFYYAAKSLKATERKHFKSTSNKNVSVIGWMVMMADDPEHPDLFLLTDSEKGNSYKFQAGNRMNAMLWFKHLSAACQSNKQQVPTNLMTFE
inactive: [1] -0.069 | [2] 0.073 | [3] -0.093 | [4] 0.116 | [5] -0.01

SDHAF2 (UniProt Q9NX18)
inactive: [1] -0.02 | [2] 0.078 | [3] -0.013 | [4] -0.097 | [5] -0.096

RTN4IP1 (UniProt Q8WWV3)
active: [3] 0.999
inactive: [1] 0 | [2] 0.07 | [4] -0.051 | [5] -0.108

SCAMP2 (UniProt O15127)
Chain of UniProt O15127 (O15127 whole entry, looked up): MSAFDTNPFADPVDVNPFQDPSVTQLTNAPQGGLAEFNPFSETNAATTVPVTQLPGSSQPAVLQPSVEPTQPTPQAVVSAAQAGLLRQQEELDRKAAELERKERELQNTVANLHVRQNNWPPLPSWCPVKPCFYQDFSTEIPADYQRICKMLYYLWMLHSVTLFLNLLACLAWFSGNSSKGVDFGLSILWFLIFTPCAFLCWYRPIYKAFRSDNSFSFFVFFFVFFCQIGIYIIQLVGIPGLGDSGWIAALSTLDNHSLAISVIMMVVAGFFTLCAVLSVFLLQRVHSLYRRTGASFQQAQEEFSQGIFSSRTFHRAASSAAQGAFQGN
inactive: [1] 0.061 | [2] 0.026 | [3] -0.041 | [4] -0.105 | [5] -0.048

RPP14 (UniProt O95059)
inactive: [1] 0.044 | [2] -0.023 | [3] -0.028 | [4] 0.002 | [5] -0.009

RNF2 (UniProt Q99496)
Chain of UniProt Q99496 (Q99496 whole entry, looked up): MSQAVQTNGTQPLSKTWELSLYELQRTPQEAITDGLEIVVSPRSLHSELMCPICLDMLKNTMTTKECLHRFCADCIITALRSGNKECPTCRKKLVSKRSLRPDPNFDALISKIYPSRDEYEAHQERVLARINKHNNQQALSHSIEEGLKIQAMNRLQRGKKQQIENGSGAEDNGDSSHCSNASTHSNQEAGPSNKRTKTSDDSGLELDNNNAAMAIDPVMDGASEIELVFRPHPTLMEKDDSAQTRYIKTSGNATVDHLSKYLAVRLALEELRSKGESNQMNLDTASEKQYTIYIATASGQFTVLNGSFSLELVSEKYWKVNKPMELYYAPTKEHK
inactive: [1] 0.067 | [2] 0.014 | [3] 0.153 | [4] 0.064 | [5] 0.085

RCN3 (UniProt Q96D15)
Chain of UniProt Q96D15 (Q96D15 whole entry, looked up): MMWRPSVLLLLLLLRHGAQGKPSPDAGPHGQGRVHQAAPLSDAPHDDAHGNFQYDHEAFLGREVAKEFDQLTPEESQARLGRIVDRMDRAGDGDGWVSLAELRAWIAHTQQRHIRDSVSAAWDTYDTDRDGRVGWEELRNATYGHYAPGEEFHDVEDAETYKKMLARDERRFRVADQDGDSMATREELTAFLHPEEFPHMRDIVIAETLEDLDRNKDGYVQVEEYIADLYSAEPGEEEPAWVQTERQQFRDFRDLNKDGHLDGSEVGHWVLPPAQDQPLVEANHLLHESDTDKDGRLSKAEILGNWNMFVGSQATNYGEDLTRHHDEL
inactive: [1] 0.016 | [2] 0.032 | [3] -0.061 | [4] -0.01 | [5] 0.023

RPS3A (UniProt D6R9B6)
inactive: [4] 0.248

RBM48 isoform 2 (UniProt Q5RL73)
inactive: [1] 0.008 | [2] 0.058 | [4] -0.36 | [5] 0.113

SDC3 (UniProt O75056)
Chain of UniProt O75056 (O75056 whole entry, looked up): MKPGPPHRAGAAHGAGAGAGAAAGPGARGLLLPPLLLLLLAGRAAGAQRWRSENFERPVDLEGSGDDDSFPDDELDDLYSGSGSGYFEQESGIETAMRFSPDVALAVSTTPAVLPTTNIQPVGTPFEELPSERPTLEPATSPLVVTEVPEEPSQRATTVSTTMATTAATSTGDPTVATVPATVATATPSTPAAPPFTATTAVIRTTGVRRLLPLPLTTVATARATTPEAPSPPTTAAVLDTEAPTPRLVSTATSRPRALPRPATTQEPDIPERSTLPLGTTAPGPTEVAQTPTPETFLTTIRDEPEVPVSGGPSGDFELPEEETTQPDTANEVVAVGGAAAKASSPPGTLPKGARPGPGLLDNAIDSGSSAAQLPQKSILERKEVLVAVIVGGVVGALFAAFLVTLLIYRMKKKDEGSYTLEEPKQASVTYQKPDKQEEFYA
inactive: [2] -0.012 | [3] 0.071 | [4] -0.044 | [5] 0.052

SEMG2 (UniProt Q02383)
inactive: [1] 0.038 | [2] 0.063 | [4] -0.047 | [5] -0.066

RABGAP1L isoform 5 (UniProt Q5R372)
inactive: [1] 0.027 | [2] 0.027 | [4] 0.113 | [5] 0.066

RECQL (UniProt P46063)
Chain of UniProt P46063 (P46063 whole entry, looked up): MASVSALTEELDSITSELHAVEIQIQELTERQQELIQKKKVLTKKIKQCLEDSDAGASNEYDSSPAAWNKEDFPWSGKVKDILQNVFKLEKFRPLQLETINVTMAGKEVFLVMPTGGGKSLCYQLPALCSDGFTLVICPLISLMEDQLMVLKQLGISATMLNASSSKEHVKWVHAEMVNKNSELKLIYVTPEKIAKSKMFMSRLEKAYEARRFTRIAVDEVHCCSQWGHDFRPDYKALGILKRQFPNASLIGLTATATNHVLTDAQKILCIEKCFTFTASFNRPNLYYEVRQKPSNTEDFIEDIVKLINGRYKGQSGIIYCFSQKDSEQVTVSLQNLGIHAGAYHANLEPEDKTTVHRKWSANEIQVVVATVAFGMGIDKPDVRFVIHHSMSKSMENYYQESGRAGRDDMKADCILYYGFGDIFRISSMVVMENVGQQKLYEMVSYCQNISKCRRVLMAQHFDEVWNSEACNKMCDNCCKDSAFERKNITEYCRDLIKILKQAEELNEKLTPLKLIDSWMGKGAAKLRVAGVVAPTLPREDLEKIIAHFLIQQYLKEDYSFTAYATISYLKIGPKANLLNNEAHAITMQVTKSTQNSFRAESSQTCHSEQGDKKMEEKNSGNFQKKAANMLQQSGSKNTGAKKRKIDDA
inactive: [1] -0.012 | [2] 0.087 | [3] 0.015 | [4] -0.029 | [5] -0.02

RAD50, A0A494C0Y7
inactive: [1] -0.1 | [2] -0.003 | [3] 0.194 | [4] 0.104 | [5] 0.118

RBMY1E (UniProt A6NEQ0)
inactive: [1] 0.063 | [2] -0.02 | [4] 0.001 | [5] 0.145

SDCBP (UniProt O00560)
Chain of UniProt O00560 (O00560 whole entry, looked up): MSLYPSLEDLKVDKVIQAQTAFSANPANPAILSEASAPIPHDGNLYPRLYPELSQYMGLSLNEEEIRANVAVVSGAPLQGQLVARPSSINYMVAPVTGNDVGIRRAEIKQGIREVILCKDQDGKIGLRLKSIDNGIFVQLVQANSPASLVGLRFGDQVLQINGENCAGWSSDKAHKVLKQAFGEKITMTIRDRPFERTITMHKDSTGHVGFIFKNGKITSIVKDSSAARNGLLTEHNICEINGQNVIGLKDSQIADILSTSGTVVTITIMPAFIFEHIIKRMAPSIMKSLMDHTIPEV
inactive: [1] 0.029 | [2] -0.031 | [3] -0.067 | [4] 0.04 | [5] -0.102

S100A10 (UniProt P60903)
Chain of UniProt P60903 (P60903 whole entry, looked up): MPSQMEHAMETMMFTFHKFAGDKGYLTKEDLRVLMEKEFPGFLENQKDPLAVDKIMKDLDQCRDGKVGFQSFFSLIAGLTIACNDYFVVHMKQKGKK
inactive: [1] 0.651 | [2] 0.061 | [4] -0.127 | [5] -0.01

RPS6KA3 (UniProt P51812)
Chain of UniProt P51812 (P51812 whole entry, looked up): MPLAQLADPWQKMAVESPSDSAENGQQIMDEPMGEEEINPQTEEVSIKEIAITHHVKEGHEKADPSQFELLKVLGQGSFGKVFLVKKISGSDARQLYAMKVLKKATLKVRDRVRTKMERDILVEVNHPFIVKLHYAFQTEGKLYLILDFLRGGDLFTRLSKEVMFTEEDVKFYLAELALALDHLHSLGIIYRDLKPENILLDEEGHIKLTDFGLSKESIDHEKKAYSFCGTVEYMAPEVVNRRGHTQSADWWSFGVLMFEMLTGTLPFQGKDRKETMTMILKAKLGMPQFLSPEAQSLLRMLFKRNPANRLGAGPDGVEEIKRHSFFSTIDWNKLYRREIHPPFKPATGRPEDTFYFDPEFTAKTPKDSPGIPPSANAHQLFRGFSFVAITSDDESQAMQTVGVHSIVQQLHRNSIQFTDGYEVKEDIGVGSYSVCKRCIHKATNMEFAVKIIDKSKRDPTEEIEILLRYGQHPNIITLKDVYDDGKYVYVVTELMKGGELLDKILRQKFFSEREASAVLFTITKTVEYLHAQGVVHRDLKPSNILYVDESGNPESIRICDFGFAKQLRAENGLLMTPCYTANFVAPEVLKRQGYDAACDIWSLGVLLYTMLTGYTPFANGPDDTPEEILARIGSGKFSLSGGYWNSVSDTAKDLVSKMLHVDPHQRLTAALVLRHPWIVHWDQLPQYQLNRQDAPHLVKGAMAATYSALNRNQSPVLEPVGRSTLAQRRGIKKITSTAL
inactive: [1] -0.044 | [2] 0.05 | [3] 0.036 | [4] -0.034 | [5] -0.006
